Reference: PubChem BioAssay (NCATS)
Results filed as inconclusive are left out. Calls of active or inactive are those of the source. Unless noted, calls come from the whole dose curve; as a rule, active = well fitted curve in the direction sought with a large enough effect; inconclusive = small, poorly fitted or top-dose-only effect, or another doubt; inactive = no such curve, though single readings can be large; an effect the other way counts as inactive or inconclusive.

How the values were obtained:
[1] = AP1 Signaling Pathway (AID 357; active = well fitted curve in either direction with a large enough effect, not every such curve was filed as active;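 note: ME-180 reporter cells stimulated with EGF at its EC50 level; % is set by controls: 0 for no effect and ±100 for the full control effect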); conditions: ME-180 AP-1-bla reporter, EGF-induced, beta-lactamase ratio, 5 h; at 17.2 µM (top of the series) unless noted
Method in brief: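 Titration-series screen for positive or negative modulators of EC50 EGF-induced signaling in ME-180 cells carrying an AP-1-driven beta-lactamase reporter. After 5 hours at 37 degrees Celsius, CCF4 460nm/530nm emission ratio gave %Activity; AC50 values derived.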

[2] = NFAT Signaling Pathway (AID 444; active = well fitted curve in either direction with a large enough effect, not every such curve was filed as active;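 note: carbachol stimulus at about its EC50 of 1 µM final; % is set by controls: 0 for no effect and ±100 for the full control effect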); conditions: Jurkat NFAT-bla M1, carbachol, beta-lactamase ratio, 5 h; at 17.2 µM (top of the series) unless noted
Method in brief: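 Jurkat cells carrying an NFAT-driven β-lactamase reporter and co-transfected muscarinic M1 receptor were treated with compound plus carbachol (1 uM final, an EC50 level) for 5 h at 37 °C. CCF4 loading followed for 1 h at RT; 460/530 nm ratio gave %activity.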

[3] = Stat Signaling Pathway (AID 446; active = well fitted curve in either direction with a large enough effect, not every such curve was filed as active;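 note: ME-180 cervical cancer cells given 40 pM IL-6 alongside compound; SIE-controlled beta-lactamase reporter measured as 460/530 nm FRET emission ratio; % is set by controls: 0 for no effect and ±100 for the full control effect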)
Method in brief: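 Reporter line: ME-180 cervical carcinoma, SIE-beta-lactamase. Treatment: compound with 40 pM IL-6, 5 hrs, 37 C, in low-serum OPTI-MEM with 10 mM HEPES pH 7.3. Detection: 460/530 nm fluorescence.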

[4] = biological target: Glucocorticoid receptor (Homo sapiens) (UniProt P04150); assay: GR-GFP Redistribution (AID 450;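 active = compounds whose dose series gives a full or clear partial fitted curve of increased nuclear translocation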; note: potency is the fitted concentration of half-maximal effect); conditions: U2OS GR-GFP nuclear translocation, laser cytometry, 2 h
[5] = biological target: Glucocorticoid receptor (Homo sapiens) (UniProt P04150); assay: GR-EFC Redistribution (AID 451; calls by dose curve; note: potency is the fitted concentration of half-maximal effect); conditions: CHO-K1 GR-EFC translocation, beta-gal luminescence, 2 h
Method in brief: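 CHO-K1 cells stably expressing nuclear-localized β-gal enzyme acceptor and GR fused C-terminally to the enzyme donor fragment; ligand-driven nuclear translocation restores β-gal by complementation. Compounds titrated up to 46 uM final, 2 h at 37 °C; luminescence read.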

[6] = biological target: Mitogen-activated protein kinase 10 (Mus musculus) (UniProt Q61831); assay: JNK3 AlphaScreen Assay (AID 530; active = well fitted curve in either direction with a large enough effect, not every such curve was filed as active;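 note: kinase came from lysate of stimulated human HepG2 cells; signal reports phosphorylation of biotinylated GST-cJun 1-79 at Ser73 with 10 µM ATP; % is set by controls: 0 for no effect and ±100 for the full control effect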)
Method in brief: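 JNK3 came from HepG2 lysates pre-activated with IL-1beta and TNF-alpha and phosphorylated biotinylated GST-cJun (1-79) at 10 uM ATP, pH 7.6, room temperature. Compounds were titrated. AlphaScreen signal used anti-phospho-cJun (Ser73) antibody.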

[7] = biological target: 3',5'-cyclic-AMP phosphodiesterase 4B (Homo sapiens) (UniProt Q07343); assay: qHTS Assay for Inhibitors of PDE-IV (AID 607; active = well fitted activation curve with a large enough effect in the main read-out, with a control signal flat, not every such curve was filed as active; note: % of control where 0% means no effect)
Method in brief: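 Cell-based read-out of cAMP via a modified cyclic nucleotide-gated channel and membrane potential dye (535/590 nm) in HEK293 cells expressing PDE4 endogenously. Compounds tested up to 22.9 uM final; 100 uM RO 20-1724 reference.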

[8] = biological target: Cytochrome P450 3A4 (Homo sapiens) (UniProt P08684); assay: qHTS Assay for Activators of Cytochrome P450 3A4 (AID 885); note: nearly all actives have a fitted effect of over 65% in size
Method in brief: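 Signal was normalized against complete inhibition by 57 uM ketoconazole. The reaction used 20nM CYP3A4 with 25uM Luciferin-PPXE, 10-min compound preincubation and a 60-min NADPH-supported step at RT.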

[9] = biological target: ATP-dependent 6-phosphofructokinase (Trypanosoma brucei brucei) (UniProt O15648); assay: qHTS Assay to Find Inhibitors of T. brucei phosphofructokinase: hit validation (AID 492961)
Method in brief: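 Reaction: 0.1 M triethanolamine pH 8.0, 5 mM MgCl2, F6P 0.5 mM, ATP 0.1 mM, PFK 1.25 nM, 45 min RT. Read-out: ADP-Glo luminescence. Analysis: concentration-response fits, classed by r2 and efficacy.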

[10] = biological target: Ubiquitin carboxyl-terminal hydrolase 1 (Homo sapiens) (UniProt O94782); assay: Inhibitors of USP1/UAF1: Pilot qHTS (AID 504865);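 note: rhodamine fluorescence freed from ubiquitin-rhodamine substrate followed over time; top concentration of the series differs between compounds; % is set by controls: 0 for no effect and ±100 for the full control effect; nearly all actives have a fitted effect of over 35% in size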
Method in brief: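 Deubiquitinase activity followed as kinetic rhodamine fluorescence release from 150 nM Ub-Rho. 1 nM USP1/UAF1 with compound, after 15 min room-temperature preincubation, in HEPES pH 7.8 buffer containing TCEP, EDTA, BSA and Tween-20.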

[11] = biological target: Luciferin 4-monooxygenase (Photinus pyralis) (UniProt P08659); assay: Biochemical firefly luciferase enzyme assay for NPC (AID 624030);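 note: purified P. pyralis luciferase at 10 nM with luciferin and ATP substrate; 0% = DMSO and -100% = full luciferase inhibition by PTC124 control; nearly all actives have a fitted effect of over 70% in size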
Method in brief: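 Counter-screen for direct inhibition of the luciferase enzyme by approved-drug library compounds, run at 10 nM enzyme in 50 mM Tris acetate (final). Luminescence was read within 5 min of enzyme-buffer addition and normalized to PTC124 versus DMSO (0%).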

[12] = S16 Schwann cell PMP22 intronic element firefly luciferase assay (AID 624032);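 note: plate controls were DMSO for no effect and PTC124 positive control mean for full effect; nearly all actives have a fitted effect of over 30% in size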
Method in brief: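 Rat S16 Schwann cells stably carrying a PMP22 intronic element-driven Fluc reporter were seeded overnight, then exposed to compounds for 24 h at 37 °C. Luminescence was normalized to PTC124 (positive control) and DMSO (0% activity).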

[13] = S16 Schwann cell PMP22 intronic element beta-lactamase assay (AID 624044; calls by dose curve;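 note: 0% = DMSO and -100% = potassium clavulanate positive control; nearly all actives have a fitted effect of over 15% in size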); conditions: S16 rat Schwann cells, PMP22 element beta-lactamase FRET, 24 h; ratio activity, negative = inhibition: at 38.3 µM (top of the series)
Method in brief: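 Rat S16 Schwann cells with beta-Lac driven by a PMP22 intronic element, compound-treated 24 h at 37 °C. LiveBLAzer FRET B/G read: 460 nm normalized to potassium clavulanate vs DMSO; 535 nm FRET as viability; concentration-effect curves classified.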

[14] = qHTS profiling for inhibitors of Plasmodium falciparum proliferation (AID 504749);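 note: 0% = DMSO vehicle and full inhibition = artemisinin control; nearly all actives have a fitted effect of over 60% in size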; conditions: P. falciparum in erythrocytes, SYBR Green DNA, 72 h, at 12.8 µM (top of the series)
Method in brief: (§1)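 P. falciparum-infected erythrocytes (0.3% parasitemia, 2.5% hematocrit final) were exposed to compounds for 72 h at 37 C in 5% CO2, then lysed with SYBR Green buffer overnight at room temperature; parasite DNA fluorescence was normalized to artemisinin and DMSO controls.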

3D7 = assay: as above; conditions: P. falciparum in erythrocytes, SYBR Green DNA, 72 h; series mostly up to 28.7 µM
Method in brief: as §1

AA1029 = assay: as above; conditions: P. falciparum in erythrocytes, SYBR Green DNA, 72 h; series mostly up to 28.7 µM
Method in brief: as §1

AS120 = assay: as above; conditions: P. falciparum in erythrocytes, SYBR Green DNA, 72 h; series mostly up to 28.7 µM
Method in brief: as §1

ATS189 = assay: as above; conditions: P. falciparum in erythrocytes, SYBR Green DNA, 72 h; series mostly up to 28.7 µM
Method in brief: as §1

ATS95 = assay: as above; conditions: P. falciparum in erythrocytes, SYBR Green DNA, 72 h; series mostly up to 28.7 µM
Method in brief: as §1

C2A = assay: as above; conditions: P. falciparum in erythrocytes, SYBR Green DNA, 72 h; series mostly up to 28.7 µM
Method in brief: as §1

CP185 = assay: as above; conditions: P. falciparum in erythrocytes, SYBR Green DNA, 72 h; series mostly up to 28.7 µM
Method in brief: as §1

CP191 = assay: as above; conditions: P. falciparum in erythrocytes, SYBR Green DNA, 72 h; series mostly up to 28.7 µM
Method in brief: as §1

CP192 = assay: as above; conditions: P. falciparum in erythrocytes, SYBR Green DNA, 72 h; series mostly up to 28.7 µM
Method in brief: as §1

CP194 = assay: as above; conditions: P. falciparum in erythrocytes, SYBR Green DNA, 72 h; series mostly up to 28.7 µM
Method in brief: as §1

CP201 = assay: as above; conditions: P. falciparum in erythrocytes, SYBR Green DNA, 72 h; series mostly up to 28.7 µM
Method in brief: as §1

CP203 = assay: as above; conditions: P. falciparum in erythrocytes, SYBR Green DNA, 72 h; series mostly up to 28.7 µM
Method in brief: as §1

CP211 = assay: as above; conditions: P. falciparum in erythrocytes, SYBR Green DNA, 72 h; series mostly up to 28.7 µM
Method in brief: as §1

CP215 = assay: as above; conditions: P. falciparum in erythrocytes, SYBR Green DNA, 72 h; series mostly up to 28.7 µM
Method in brief: as §1

CP217 = assay: as above; conditions: P. falciparum in erythrocytes, SYBR Green DNA, 72 h; series mostly up to 28.7 µM
Method in brief: as §1

CP237 = assay: as above; conditions: P. falciparum in erythrocytes, SYBR Green DNA, 72 h; series mostly up to 28.7 µM
Method in brief: as §1

CP238 = assay: as above; conditions: P. falciparum in erythrocytes, SYBR Green DNA, 72 h; series mostly up to 28.7 µM
Method in brief: as §1

CP247 = assay: as above; conditions: P. falciparum in erythrocytes, SYBR Green DNA, 72 h; series mostly up to 28.7 µM
Method in brief: as §1

CP250 = assay: as above; conditions: P. falciparum in erythrocytes, SYBR Green DNA, 72 h; series mostly up to 28.7 µM
Method in brief: as §1

CP252 = assay: as above; conditions: P. falciparum in erythrocytes, SYBR Green DNA, 72 h; series mostly up to 28.7 µM
Method in brief: as §1

Sequence of Glucocorticoid receptor (Homo sapiens) (P04150 whole entry, looked up, the tested form may be a part): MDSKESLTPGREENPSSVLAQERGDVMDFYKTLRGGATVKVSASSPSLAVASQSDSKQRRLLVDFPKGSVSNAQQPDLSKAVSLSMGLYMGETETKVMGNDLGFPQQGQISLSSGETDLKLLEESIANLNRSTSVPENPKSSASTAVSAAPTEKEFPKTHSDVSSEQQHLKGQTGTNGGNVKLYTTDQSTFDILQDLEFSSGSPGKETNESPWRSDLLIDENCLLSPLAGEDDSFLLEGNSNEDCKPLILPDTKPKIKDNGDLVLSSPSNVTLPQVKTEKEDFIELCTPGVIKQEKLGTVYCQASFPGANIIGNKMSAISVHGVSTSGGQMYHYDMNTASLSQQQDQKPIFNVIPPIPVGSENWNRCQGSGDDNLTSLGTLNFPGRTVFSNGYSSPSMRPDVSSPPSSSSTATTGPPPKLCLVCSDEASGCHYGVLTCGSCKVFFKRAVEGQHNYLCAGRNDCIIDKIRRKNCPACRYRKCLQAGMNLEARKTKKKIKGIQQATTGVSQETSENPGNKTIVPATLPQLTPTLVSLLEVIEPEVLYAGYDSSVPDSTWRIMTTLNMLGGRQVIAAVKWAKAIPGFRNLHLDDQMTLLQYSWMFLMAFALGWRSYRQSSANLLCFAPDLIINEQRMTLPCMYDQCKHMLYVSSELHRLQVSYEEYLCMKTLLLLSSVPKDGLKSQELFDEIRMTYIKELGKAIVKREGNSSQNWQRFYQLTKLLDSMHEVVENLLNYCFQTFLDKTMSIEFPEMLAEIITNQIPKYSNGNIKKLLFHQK
Sequence of ATP-dependent 6-phosphofructokinase (Trypanosoma brucei brucei) (O15648 whole entry, looked up): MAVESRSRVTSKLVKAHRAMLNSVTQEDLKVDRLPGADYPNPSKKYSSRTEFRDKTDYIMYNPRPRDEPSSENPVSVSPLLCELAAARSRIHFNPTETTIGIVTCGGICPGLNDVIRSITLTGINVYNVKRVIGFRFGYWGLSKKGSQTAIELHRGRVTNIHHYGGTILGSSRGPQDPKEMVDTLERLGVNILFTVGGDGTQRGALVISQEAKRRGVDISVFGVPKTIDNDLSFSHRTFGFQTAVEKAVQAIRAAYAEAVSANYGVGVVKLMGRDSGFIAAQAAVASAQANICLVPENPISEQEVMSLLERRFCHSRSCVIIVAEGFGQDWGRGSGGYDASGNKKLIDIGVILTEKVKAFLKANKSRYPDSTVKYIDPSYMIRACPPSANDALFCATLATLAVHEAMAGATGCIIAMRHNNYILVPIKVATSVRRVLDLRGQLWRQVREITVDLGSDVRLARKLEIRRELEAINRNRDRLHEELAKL
Sequence of Cytochrome P450 3A4 (Homo sapiens) (P08684 whole entry, looked up): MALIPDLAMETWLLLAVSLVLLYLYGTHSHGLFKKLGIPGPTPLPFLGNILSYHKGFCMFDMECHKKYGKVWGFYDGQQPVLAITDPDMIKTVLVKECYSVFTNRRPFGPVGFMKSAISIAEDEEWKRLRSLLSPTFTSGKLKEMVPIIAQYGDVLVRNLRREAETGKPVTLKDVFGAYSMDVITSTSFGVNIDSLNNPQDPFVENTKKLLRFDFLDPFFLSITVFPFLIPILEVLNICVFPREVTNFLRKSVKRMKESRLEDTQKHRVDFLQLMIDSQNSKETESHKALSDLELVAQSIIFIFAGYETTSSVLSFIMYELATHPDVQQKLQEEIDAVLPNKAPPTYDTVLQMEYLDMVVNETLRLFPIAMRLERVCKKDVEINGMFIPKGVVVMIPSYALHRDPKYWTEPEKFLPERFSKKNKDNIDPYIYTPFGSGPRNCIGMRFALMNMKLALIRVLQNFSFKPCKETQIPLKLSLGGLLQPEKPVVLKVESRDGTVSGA
Sequence of 3',5'-cyclic-AMP phosphodiesterase 4B (Homo sapiens) (Q07343 whole entry, looked up): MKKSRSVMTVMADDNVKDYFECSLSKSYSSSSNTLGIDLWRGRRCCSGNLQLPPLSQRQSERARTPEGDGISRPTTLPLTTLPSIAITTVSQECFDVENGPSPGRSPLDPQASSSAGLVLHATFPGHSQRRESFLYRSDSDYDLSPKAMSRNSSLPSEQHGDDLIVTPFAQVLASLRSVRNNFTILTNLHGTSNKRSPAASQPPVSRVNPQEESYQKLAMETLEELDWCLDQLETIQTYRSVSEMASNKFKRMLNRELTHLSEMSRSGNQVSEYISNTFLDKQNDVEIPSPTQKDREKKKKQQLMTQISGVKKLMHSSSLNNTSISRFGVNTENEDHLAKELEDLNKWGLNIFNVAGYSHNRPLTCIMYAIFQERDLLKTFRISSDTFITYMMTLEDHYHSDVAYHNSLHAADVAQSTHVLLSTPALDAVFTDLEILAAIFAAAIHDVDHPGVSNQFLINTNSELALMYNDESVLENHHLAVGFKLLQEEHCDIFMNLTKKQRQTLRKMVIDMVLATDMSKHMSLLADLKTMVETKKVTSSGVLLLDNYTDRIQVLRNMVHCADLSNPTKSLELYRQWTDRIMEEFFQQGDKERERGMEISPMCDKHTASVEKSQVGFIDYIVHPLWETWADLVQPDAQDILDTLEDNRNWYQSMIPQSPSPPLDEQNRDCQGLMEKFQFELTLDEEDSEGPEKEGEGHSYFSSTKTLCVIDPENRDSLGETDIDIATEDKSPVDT
Sequence of Ubiquitin carboxyl-terminal hydrolase 1 (Homo sapiens) (O94782 whole entry, looked up): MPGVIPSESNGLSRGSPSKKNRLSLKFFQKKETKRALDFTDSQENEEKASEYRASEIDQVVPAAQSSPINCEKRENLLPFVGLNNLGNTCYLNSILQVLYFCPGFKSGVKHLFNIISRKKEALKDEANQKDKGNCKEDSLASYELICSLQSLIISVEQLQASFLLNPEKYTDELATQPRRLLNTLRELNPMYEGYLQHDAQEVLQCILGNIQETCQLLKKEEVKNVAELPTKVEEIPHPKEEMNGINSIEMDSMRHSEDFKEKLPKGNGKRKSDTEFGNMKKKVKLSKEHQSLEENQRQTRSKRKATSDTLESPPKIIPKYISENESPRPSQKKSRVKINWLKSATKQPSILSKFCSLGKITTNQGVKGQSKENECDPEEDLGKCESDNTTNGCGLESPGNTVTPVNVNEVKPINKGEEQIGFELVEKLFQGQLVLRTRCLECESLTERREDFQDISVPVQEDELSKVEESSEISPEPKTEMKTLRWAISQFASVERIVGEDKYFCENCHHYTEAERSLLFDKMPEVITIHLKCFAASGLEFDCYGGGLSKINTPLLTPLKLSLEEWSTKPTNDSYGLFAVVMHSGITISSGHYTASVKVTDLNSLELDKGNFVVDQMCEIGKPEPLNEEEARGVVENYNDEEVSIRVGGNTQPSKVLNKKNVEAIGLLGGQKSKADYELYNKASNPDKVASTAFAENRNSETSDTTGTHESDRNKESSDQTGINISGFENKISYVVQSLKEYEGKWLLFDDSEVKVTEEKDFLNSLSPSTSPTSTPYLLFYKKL
Sequence of Luciferin 4-monooxygenase (Photinus pyralis) (P08659 whole entry, looked up): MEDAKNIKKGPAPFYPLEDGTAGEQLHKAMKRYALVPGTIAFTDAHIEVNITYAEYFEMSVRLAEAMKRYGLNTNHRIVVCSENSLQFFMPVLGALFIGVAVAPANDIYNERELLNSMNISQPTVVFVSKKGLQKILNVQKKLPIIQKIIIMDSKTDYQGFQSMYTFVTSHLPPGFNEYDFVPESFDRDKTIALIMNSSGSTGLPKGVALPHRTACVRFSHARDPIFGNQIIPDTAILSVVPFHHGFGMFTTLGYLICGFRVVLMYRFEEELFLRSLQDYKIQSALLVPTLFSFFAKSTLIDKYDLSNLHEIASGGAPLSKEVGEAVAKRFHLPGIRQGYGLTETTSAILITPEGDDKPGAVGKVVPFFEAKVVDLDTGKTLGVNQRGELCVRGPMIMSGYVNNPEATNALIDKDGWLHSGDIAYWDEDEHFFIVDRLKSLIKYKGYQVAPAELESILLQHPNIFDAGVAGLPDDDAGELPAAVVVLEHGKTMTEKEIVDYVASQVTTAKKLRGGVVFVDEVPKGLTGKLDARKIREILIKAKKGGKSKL

CCOC(=O)c1cncn1[C@@H](C)c1ccccc1
inactive: activity change, negative = inhibition [1] 9.06% | activity change, negative = inhibition [2] -21.8% | outcome [3] | Potency [4] > 20.6 µM | Potency [5] > 20.6 µM | outcome [6] | outcome [7] | Potency [8] | outcome [9] | Potency [10] | Potency [11] | Potency [12] | Potency [13] | activity, negative = inhibition ([14]; parasite line A) -15.7% | activity, negative = inhibition ([14]; parasite line B) -15.4% | Potency (3D7) | Potency (AA1029) | Potency (AS120) | Potency (ATS189) | Potency (ATS95) | Potency (C2A) | Potency (CP185) | Potency (CP191) | Potency (CP192) | Potency (CP194) | Potency (CP201) | Potency (CP203) | Potency (CP211) | Potency (CP215) | Potency (CP217) | Potency (CP237) | Potency (CP238) | Potency (CP247) | Potency (CP250) | Potency (CP252)
